Assay outcomes (PubChem)
Env fusion inh – HIV envelope-mediated fusion inhibition; HeLa-JRFL Env/CEM21 cell fusion, luciferase; inhibition, % at 12.3 µM; 1.1% of 360,000 active; AID 651610;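 active means mean replicate inhibition score of at least 50 and every replicate individually at or above 50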;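 further: 0% = plate neutral controls and 100% = maraviroc near 300 nM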
C2C12 statin – suppression of simvastatin myotoxicity. C2C12 myotubes + simvastatin, ATP luminescence, 48 h; scaled: DMSO 0, geranylgeraniol control 100. rescue of ATP level, % at 7.49 µM. 0.78% of 330,000 active;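 active means mean ATP rescue above about 67%, or every replicate alone reaching that limit, limit read from the data, passing the limit was not always enough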;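 further: myotubes were challenged with 10 µM simvastatin during compound exposure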
PAX8 reporter – PAX8 transcriptional activity inhibition | RMG-I TPO-luciferase reporter, SteadyGlo, 24 h | inhibition, % at 12.6 µM | 1.2% of 360,000 active | AID 652154;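 active means mean replicate inhibition at least 60% with every replicate also reaching 60%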;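 further: luciferase light reporting Pax8 driven TPO promoter activity; plate controls were median of neutral control wells for no effect and mitoxantrone controls for full effect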
miR-122 sensor – miR-122 inhibition in Huh7 cells | Huh7 miR-122 Renilla luciferase sensor, 48 h; neutral wells = 0, positive control = 100 | 0.3% of 340,000 active | AID 602342 | activation (reporter increase), % at 12.5 µM;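 active means mean replicate activation score at least 90 and every replicate individually at or above 90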;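 further: higher luciferase means less miR-122 activity so hits act as miR-122 inhibitors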
GSIS activator – primary screen for activators of insulin secretion dependent on glucose, INS-1E cells, GLuc reporter luminescence | 0.61% of 370,000 active | INS-1E GLuc reporter insulin secretion, 2-3 h | activation, % at 16.6 µM | AID 743287;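 active means lowest replicate activation of at least 40%, so every replicate reaches that level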;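 further: 0% = median of neutral control wells and 100% = median of IBMX positive control wells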
EWS-Fli inh – EWS/Fli transcriptional activity inhibition; A673 NR0B1-luciferase reporter, viability-normalised; inhibition, % at 12.6 µM; 0.67% of 350,000 active; AID 651661;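 active means mean inhibition of at least 50% after viability correction, with every replicate also passing that limit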;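 further: firefly luciferase signal divided by Alamar Blue viability fluorescence both relative to DMSO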
Active calls of the source: *; ? = inconclusive; · = not tested or not shown; + = active, no number; [ ] = dose if it differs, or a comment. Hits are enriched below; roughly 3.1% of the tested compounds scored in any of these assays.

SMILES | Env fusion inh | C2C12 statin | PAX8 reporter | miR-122 sensor | GSIS activator | EWS-Fli inh
O=C(Nc1nc(-c2ccccc2)cs1)C1CCCN(S(=O)(=O)c2ccccc2)C1 (configuration not stated) | 96.6* | -4.2 | · | -3.6 | -1.1 | ·
CO[C@@H]1CN(C)C(=O)c2ccc(NC(=O)Nc3c(C)noc3C)cc2OC[C@@H](C)NC[C@@H]1C | -21.5[16.7 µM] | -27.1 | -13.5 | · | 21.1 | 3.3
CCOC(=O)CN1C(=O)C(C)(C)Oc2ccc(C(=O)Nc3ccccc3)cc21 | -95.4 | 0.4 | · | 159.5* | · | ·
CN1C(=O)c2cc(NC(=O)c3cccc(Cl)c3)ccc2OC[C@H]2O[C@@H](CC(=O)NC3CCCCC3)CC[C@@H]21 | · | · | · | · | 5.6 | 0.6
C[C@@H]1CN([C@@H](C)CO)C(=O)Cc2cc(NC(=O)Nc3ccc(F)cc3)ccc2O[C@@H]1CN(C)Cc1ccc2c(c1)OCO2 | · | -4.3 | 32.4 | -7.0[16.7 µM] | -21.6 | 0.0
CC(C)[C@H](NC(=O)c1ccccc1)C(=O)OCc1nnc(-c2ccccc2)o1 | 9.4 | · | 4.4 | -3.8 | · | 7.6
O=c1c2ccccc2sn1-c1ccccc1F | 20.3 | -0.4 | 14.3 | -0.9 | 85.8* | 13.0
CN1CCC(NCCC(c2ccc(F)cc2)c2ccc(Cl)cc2)CC1 (configuration not stated) | -14.0 | · | ? | · | -21.0 | 55.1*
COc1cccc(OC)c1C(=O)OCC(=O)NCC(C)C | -24.6 | · | -3.7 | · | 42.6* | 2.3
COc1ccccc1NC(=O)CSc1nnc(-c2ccccc2)o1 | -72.4 | 11.7 | -221.2 | -0.6 | 84.2* | -56.8
CCOCc1c(C(=O)NC2=Nc3ccccc3NC(CC)=C2C(=O)OCC)oc2ccccc12 | 21.1 | · | 79.6* | · | -35.2 | -8.3
Cc1noc(C)c1NC(=O)Nc1cccc2c1O[C@@H](CN(C)C(=O)Nc1cccc3ccccc13)[C@@H](C)CN([C@@H](C)CO)C2=O | -22.2[16.7 µM] | 12.4 | -4.1 | 3.5[16.7 µM] | -1.7 | -1.2
O=C(Cc1ccncc1)NCC[C@H]1CC[C@H](NC(=O)C2CC2)[C@@H](CO)O1 | -5.9[16.7 µM] | -5.4 | -24.8 | · | 9.2 | 5.0
CC(=O)N/C(=C\c1ccccc1)C(=O)OCC(=O)c1ccccc1 | -2.9 | -5.2 | 2.8 | -1.9 | -10.0 | 2.6
CCOC(=O)N1CCN(C(=O)CCS(=O)(=O)c2ccc3c(c2)CC(C)N3C(=O)CC)CC1 (configuration not stated) | 1.4 | -0.2 | -1.5 | -0.7 | 2.2 | ·
COC(=O)C1=C(C)N(Cc2cccc(C(F)(F)F)c2)C(=NCc2ccc3c(c2)OCO3)NC1c1cccc(C(F)(F)F)c1 (configuration not stated) | 18.7 | · | 46.3 | · | · | 32.7
O=C(C[C@@H]1CC[C@@H](NC(=O)Nc2cccc(F)c2)[C@@H](CO)O1)NCC1CC1 | 14.6[16.7 µM] | 6.2 | 6.0 | -15.5[16.7 µM] | 6.6 | -11.9
COc1ccc(CCC(C)NCc2cc(OC)cc(OC)c2)cc1 (configuration not stated) | 71.1* | 6.5 | -32.5 | -1.9 | -6.2 | 5.4
CCOc1ccc(NCc2nnc(SCc3ccccc3Cl)n2-c2ccccc2)cc1 | 82.1* | 6.6 | · | 2.5 | · | ·
O=C(NCCNS(=O)(=O)c1ccc(Cl)cc1)c1cc(OCC(F)(F)F)ccc1OCC(F)(F)F | 124.6* | 2.9 | 0.6 | 12.8 | · | ·
COC(=O)[C@@]1(Cc2ccccc2)N=C(c2ccc(OCCCO)cc2)O[C@H]1c1ccccc1CN=[N+]=[N-] | 39.2[16.7 µM] | · | 96.3* | · | · | 8.9
C[C@@H]1CN([C@H](C)CO)S(=O)(=O)c2ccc(-c3ccccc3)cc2O[C@@H]1CN(C)Cc1cccc(F)c1 | 44.3[16.7 µM] | -39.1 | · | 10.0[16.7 µM] | -12.5 | 15.3
CCNC(=S)N/N=C/c1ccc(OCCOc2ccccc2C)cc1 | -378.6 | 22.2 | · | 2.8 | 136.8* | ·
C[C@@H]1CN([C@H](C)CO)C(=O)c2cc(NS(=O)(=O)c3ccc(Cl)cc3)ccc2O[C@@H](C)CCCCO[C@@H]1CN(C)CC1CCCCC1 | -11.5[16.7 µM] | · | 77.9* | -19.4[16.7 µM] | -24.9 | 61.4*
COc1ccc(OC)c(S(=O)(=O)Nc2ccc(C(N)=O)cc2)c1 | · | 45.1 | · | 40.4 | 4.9 | 10.7
SMILES | Env fusion inh | C2C12 statin | PAX8 reporter | miR-122 sensor | GSIS activator | EWS-Fli inh
COc1cccc(/C=N/Nc2ccnc(=O)[nH]2)c1O | 64.9* | -22.0 | 38.8 | -8.5 | 4.4 | -12.6
C[C@H](CO)N1C[C@H](C)[C@@H](CN(C)Cc2ccc(C(F)(F)F)cc2)OCCCC[C@H](C)Oc2ccc(NC(=O)Nc3ccccc3)cc2C1=O | 3.0[16.7 µM] | · | 52.1 | 1.6[16.7 µM] | -22.3 | 11.2
COCCNC(=O)C[C@@H]1CC[C@H]2[C@@H](COc3ccc(NC(C)=O)cc3C(=O)N2C)O1 | -16.2[16.7 µM] | -2.2 | -1.8 | 183.3*[16.7 µM] | 4.7 | -5.0
COC(=O)[C@]12CCCCC=C1N(Cc1ccc(Cl)cc1Cl)C(=O)[C@H](CC(=O)N1CCN(C(=O)c3ccco3)CC1)C2 | -7.0 | · | 108.6* | · | -10.0 | -7.7
CCOc1ccc(OCCOCCOc2c(Cl)cccc2Cl)cc1 | · | 132.7* | · | -3.2 | -27.5 | ·
O=C(CSc1nnc(SCc2cccc3ccccc23)s1)N/N=C/c1c[nH]c2ccccc12 | 36.9 | · | -5.3 | · | -16.4 | ·
O=C(NCc1nnc(SCC(=O)N2CCN(c3ccccc3)CC2)o1)c1ccccc1 | 20.8 | 2.1 | 6.6 | · | 15.9 | ·
C[C@H](CO)N1C[C@H](C)[C@@H](CN(C)Cc2ccc(C(F)(F)F)cc2)Oc2c(NS(=O)(=O)c3cccs3)cccc2C1=O | 41.2[16.7 µM] | 6.4 | 6.3 | 3.5[16.7 µM] | -4.3 | 12.8
Cc1cccc(-c2ccc([C@H]3[C@@H](CO)N4CCCCN(CCC(F)(F)F)C[C@H]34)cc2)c1 | · | · | -0.7 | 1.4[16.7 µM] | 10.9 | 18.2
CCc1ccc(NC(=O)C(CC)Sc2nc3cc4c(cc3c(=O)n2Cc2ccco2)OCO4)cc1 (configuration not stated) | -60.8 | -54.8 | 10.4 | 138.5* | · | ·
Cc1ccc(OCC(=O)NC(=S)Nc2cccc(NC(=O)c3ccccc3)c2)cc1 | 15.2 | · | 27.4 | 5.2 | 48.8* | ·
CN(C)CCCNC(=O)C[C@@H]1CC[C@@H]2[C@H](COC[C@@H](O)CN2C(=O)c2ccncc2)O1 | 4.8[16.7 µM] | -13.4 | -25.1 | 28.7[16.7 µM] | 5.1 | 2.7
CC(=O)c1c(C)[nH]c(C(=O)OCC(=O)Nc2cc(Cl)ccc2[N+](=O)[O-])c1C | 1.2 | · | 26.3 | · | -27.0 | 5.0
Cc1cccc(NC(=O)c2ccc(Cl)c(S(=O)(=O)N3CCc4ccccc43)c2)n1 | 10.9 | -29.3 | 31.1 | 21.3 | 2.2 | -6.0
Cc1cc(C(=O)COC(=O)c2ccccc2O)c(C)n1CC1CCCO1 (configuration not stated) | ? | 5.3 | 81.3* | -1.1 | -54.3 | 84.3*
C[C@H](CO)N1C[C@H](C)[C@H](CN(C)Cc2ccc(Oc3ccccc3)cc2)Oc2ccc(NC(=O)Nc3ccc(C(F)(F)F)cc3)cc2C1=O | · | -52.7 | · | -8.7[16.7 µM] | 11.2 | 56.0*
